Experimental data as given in PubChem BioAssay (NCATS).
Results filed as inconclusive are left out. Where a call stands in place of a potency, no number is given. Unmarked numbers belong to inactive results. Activity calls are given as the source filed them. The call rests on the fitted dose curve; in most records, active means well fitted activation curve with a large enough effect; inconclusive means small, poorly fitted or top-dose-only effect; inactive means flat fitted curve, though single readings scatter. *1 amine or outer side, *2 acyl side, *3 side chain or, on linkers, in order; H or OH if unused. Where a SMILES comes first, the peptide text is derived from it. [ ]: non-standard residue; d: D form. The star is where a group is joined. ξ: configuration not given here. X9 = CCC(C)(N*)C(=O)C1CC[C@@H](C(=O)N[C@@H](Cc2ccccc2)C(=O)NCC(=O)O)N1; X8 = O=C([C@@H]1CC(O)CN1[*:1])[*:2]; aIle = CC[C@@H](C)[C@H](N)C(=O)O; Thr(3ξ) = CC(O)[C@H](N)C(=O)O; ξIva = CCC(C)(N)C(=O)O; Aib = CC(C)(N)C(=O)O

Experiment: Primary redox qHTS assay for identification of artifact compounds. (AID 1845223)
Conditions: Amplex Red/HRP redox cycling with DTT, fluorescence; series mostly up to 53.8 µM
How it was run: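 Amplex Red (25 uM) and HRP (250 mU/mL) in HBSS, with compounds for 15 min, then 250 uM DTT for 30 min, room temperature, dark. Fluorescence 525/598 nm read; normalized to DMSO and 10 uM DA3003; Hill fit.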

Structure (SMILES) | Potency | redox activity (% of DA3003)
COC(=O)C1=CO[C@@H](O[C@@H]2O[C@H](CO)[C@@H](O)[C@H](O)[C@H]2O)[C@@H]2[C@@H](C)[C@@H](O)C(O)[C@H]12 (some centres undefined) | inactive | –
CC(O)C/C=C/C=C/C(=O)OC1C=C2COC(=O)C2(O)C2(C)CCCC(C)(C)C12 (centres undefined) | inactive | –
CNC(C)C(=O)NC(C(=O)N1CCCC1C(=O)Nc1cccc2ncccc12)C(C)C (centres undefined) | inactive | –
Nc1nc2c(nc(Sc3ccc(Cl)cc3)n2[C@@H]2O[C@@H]3COP(=O)(O)O[C@H]3[C@H]2O)c(=O)[nH]1 | inactive | –
N#Cc1ccc(C2CCCc3cncn32)cc1 (centres undefined) | inactive | –
COc1cc2c(cc1OC)N1C(=O)C[C@@]34C=CC[N@+]5([O-])CC[C@H]2[C@H](CC3)[C@@]145 | inactive | –
C=C[C@@]1(C)CCC2=C([C@H]1OC(C)=O)[C@H](OC(C)=O)CC1[C@](C)(C(=O)OC)CC[C@H](OC(C)=O)[C@]21C (some centres undefined) | inactive | –
CC[C@@H](C)[C@H](NC(=O)C(C)(C)NC(=O)[C@H](CCC(N)=O)NC(=O)C(C)(CC)NC(=O)[C@H](Cc1c[nH]c2ccccc12)NC(C)=O)C(=O)N[C@H](C(=O)NC(C)(C)C(=O)N[C@@H](CC(C)C)C(=O)NC(C)(C)C(=O)N1CCC[C@H]1C(=O)N[C@@H](CCC(N)=O)C(=O)NC(C)(C)C(=O)N1CC(O)C[C@H]1C(=O)NC(C)(CC)C(=O)C1CC[C@@H](C(=O)N[C@@H](Cc2ccccc2)C(=O)NCC(=O)O)N1)C(C)O (some centres undefined) (Ac-W[ξIva]Q[Aib][aIle][Thr(3ξ)][Aib]L[Aib]PQ[Aib][X8]-X9) | – | 8.28% [at 6.41 µM]
C/C1=C\CC[C@]2(C)O[C@H]2C(=O)c2c(C)coc2C1 | inactive | –
O=C(OC(C(F)(F)F)C(F)(F)F)N1CCN(Cc2cccc(Oc3ccccc3)c2)CC1 | inactive | –
CC1(C)C2CC[C@@]34CC(CC[C@H]3[C@]2(C)CC[C@@H]1O[C@@H]1O[C@H](CO)[C@@H](O)[C@H](O)[C@H]1O)[C@](C)(O)C4 (some centres undefined) | inactive | –
CC1CC(O)/C=C/C(O)/C=C\C(=O)O1 (centres undefined) | inactive | –
COc1cc2nc(=NC(=O)c3cccnc3)n3c(c2cc1OC)NCC3 | inactive | –
COc1cc(C(C)=O)ccc1O[C@@H]1O[C@H](CO[C@@H]2OC[C@@H](O)[C@H](O)[C@H]2O)[C@@H](O)[C@H](O)[C@H]1O | inactive | –
Cc1ccc(Cl)cc1N(CC(=O)Nc1c(F)cccc1F)S(C)(=O)=O | inactive | –
CCCN(CCN1CCN(c2ccccc2OC)CC1)C1CCc2ncsc2C1 (centres undefined) | inactive | –
CC(C)CC(=O)OC[C@@]1(O)C[C@@]23CC[C@H]4[C@@](C)(CCC[C@@]4(C)C(=O)O)[C@@H]2CC[C@@H]1C3 | inactive | –
CC1(C)CC[C@]2(C(=O)O[C@@H]3O[C@H](CO)[C@@H](O)[C@H](O)[C@H]3O)CC[C@]3(C)C(=CCC4[C@@]5(C)CC[C@H](O[C@H]6O[C@H](CO)[C@@H](O)[C@H](O[C@@H]7O[C@H](CO)[C@@H](O)[C@H](O)[C@H]7O)[C@H]6O)C(C)(C)C5CC[C@]43C)[C@@H]2C1 (some centres undefined) | – | 12.2% [at 11.5 µM]
CC(=O)OC(C)C(C)(O)C(=O)O[C@@H]1CC[C@]2(C)CC(=O)C(=C(C)C)C[C@H]2[C@]1(C)OC(C)=O (some centres undefined) | inactive | –
Cc1nnc(-c2sc(NC(=O)[C@H](C(C)C)n3c(=O)[nH]c4ccccc4c3=O)nc2C)o1 | inactive | –
CC(C)c1ccc2c(c1)[C@H](O)CC1[C@@](C)(C(=O)O)CCC[C@]21C (some centres undefined) | inactive | –
COC(=O)/C=C/c1ccc(O[C@@H]2O[C@H](CO)[C@@H](O)[C@H](O)[C@H]2O)cc1 | inactive | –
C=CCC/C=C/C#CCCCCCCCC[C@H]1C(=O)O[C@H](C)[C@@H]1O | inactive | –
CC1=C(CCC(C)O[C@@H]2O[C@H](CO)[C@@H](O)[C@H](O)[C@H]2O)C(C)(C)CC(O)C1 (some centres undefined) | inactive | –
COc1cccc2c1c(O)c(C(=O)N(C)c1ccc(C(F)(F)F)cc1)c(=O)n2C | inactive | –
Cc1c(C)c(NCC(=O)N(C)C2CCN(Cc3ccc(C(N)=O)cc3)CC2)c(C)c(C)c1N | inactive | –
C[C@@H]1O[C@@H](O[C@H]2[C@@H]3C=CO[C@@H](O[C@@H]4O[C@H](CO)[C@@H](O)[C@H](O)[C@H]4O)[C@@H]3[C@@]3(CO)O[C@@H]23)[C@H](O)[C@H](OC(=O)/C=C/c2ccc(O)cc2)[C@H]1OC(=O)/C=C/c1ccc(O)cc1 | inactive | –
COc1ccc(C(=O)CC(=O)O)c2c1C=CC(C)(C)O2 | inactive | –
C=C(CCO)C(=O)OCC1OCC(OC(=O)C(=C)CCO[C@@H]2O[C@H](CO)[C@@H](O)[C@H](O)[C@H]2O)C(O)C1O (some centres undefined) | inactive | –
